# Measurements from PubChem BioAssay (NCATS).
# Results filed as inconclusive are left out. Where a call stands in place of a potency, no number is given. Active and inactive are the calls of the source. Unless noted, calls follow the shape of the dose curve; as a rule, active = well fitted curve in the direction sought with a large enough effect; inconclusive = small, poorly fitted or top-dose-only effect, or another doubt; inactive = no such curve, though single readings can be large; an effect the other way counts as inactive or inconclusive.
# Assays:
# [1] = tested on: Zika virus NS2B-NS3 protease; test: Primary screen GU AMC qHTS for Zika virus inhibitors (AID 1347154); also: nearly all actives have a fitted effect of over 70% in size
# Summary of the method: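 Unlinked Zika NS2B hydrophilic domain/NS3 protease domain noncovalent complex (25 nM final) in 10 mM Tris-HCl pH 8.0, 0.01% Tween 20, with AMC peptide substrate. Fluorescence (ex 340, em 450 nm) change over 15 min, room temperature; percent inhibition fitted to 4-parameter Hill equation.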
# [2] = tested on: Zika virus NS2B-NS3 protease (unlinked complex); test: Confirmatory screen GU AMC qHTS for Zika virus inhibitors (AID 1347153); also: nearly all actives have a fitted effect of over 70% in size;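 as to potency: enzyme at 25 nM with substrate at 10 µM below its Km of 18.3 µM; potency is read from the fitted curve at half-maximal effect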
# Summary of the method: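 Noncovalent NS2B hydrophilic domain/NS3 protease complex (25 nM) in 10 mM Tris-HCl pH 8.0, 0.01% Tween 20 was preincubated 15 min at room temperature with compounds. Then 10 µM AMC substrate (Km 18.3 µM) was added; fluorescence was read over 15 min and fitted to a 4-parameter Hill equation.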
# [3] = Confirmatory screen NINDS Rhodamine qHTS for Zika virus inhibitors (AID 1347161); also: potency is read from the fitted curve at half-maximal effect; nearly all actives have a fitted effect of over 60% in size
# Summary of the method: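 qHTS dose-response: 25 nM linked protease, pH 8.0 Tris/Tween buffer, cpd titration, 15 min RT preinc, 1.5 microM Rhod110 peptide, 15 min reaction (~15% conversion), Ex480/Em540; 4-parameter Hill fit.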
# [4] = Primary qHTS for small molecule stabilizers of the endoplasmic reticulum resident proteome: Secreted ER Calcium Modulated Protein (SERCaMP) assay (AID 1508630)
# Summary of the method: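 GLuc-SERCaMP-expressing SH-SY5Y cells, pretreated 16 h with compound, are challenged with thapsigargin to empty ER calcium stores; after 4 h, coelenterazine is added directly to the medium and luminescence is imaged.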
# [5] = target: Glutathione peroxidase 1 (Homo sapiens) (UniProt P07203); test: Primary qHTS Assay for Inhibitors of Recombinant Selenoprotein Glutathione Peroxidase 1 (GPX1) (AID 1845191); also: nearly all actives have a fitted effect of over 65% in size
# Summary of the method: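 Recombinant GPX1 (10 nM final) was preincubated with compound for 30 min at room temperature, then reacted with 1 mM GSH, 0.5 mM CHP, 0.5 mM NADPH and 100 nM glutathione reductase; NADPH fluorescence (340/450 nm) was read at 0 and 15 min.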
# [6] = qHTS profiling of the MIPE4 collection as inhibitors of Plasmodium falciparum (3D7) proliferation (AID 743344; call rule not given here); conditions: P. falciparum 3D7 in erythrocytes, SYBR Green DNA fluorescence, 72 h; at 28.5 µM (top of the series)
# Summary of the method: (§1)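 Erythrocytes infected with P. falciparum (0.3% parasitemia, 2.5% hematocrit) incubated with compounds 72 h at 37 C, 5% CO2. Lysis with saponin/Triton buffer containing SYBR Green I, overnight at room temperature in the dark; DNA fluorescence (485/535 nm) normalised to 0.29 uM artemisinin and DMSO.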
# [7] = qHTS profiling of the MIPE4 collection as inhibitors of Plasmodium falciparum (DD2) proliferation (AID 743345; call rule not given here); conditions: P. falciparum Dd2 in erythrocytes, SYBR Green DNA, 72 h; at 28.5 µM (top of the series)
# Summary of the method: as §1
# [8] = qHTS profiling of the MIPE4 collection as inhibitors of Plasmodium falciparum (DD2) proliferation (Rep 2) (AID 743346; call rule not given here); conditions: P. falciparum Dd2 in erythrocytes, SYBR Green DNA, 72 h; at 28.5 µM (top of the series)
# Summary of the method: as §1
# [9] = qHTS profiling of the MIPE4 collection as inhibitors of Plasmodium falciparum (HB3) proliferation (AID 743347; call rule not given here); conditions: P. falciparum HB3 in erythrocytes, SYBR Green DNA, 72 h; at 28.5 µM (top of the series)
# Summary of the method: as §1
# [10] = tested on: Zika virus NS2B-NS3 protease (linked); test: 384 well plate NINDS AMC confirmatory qHTS for Zika virus inhibitors (AID 1347163);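 also: linked protease at 5 30 or 60 nM final depending on run; fluorescence of AMC released from Ac-VKTGKR-AMC peptide cleaved by the protease; top concentration of the series differs between compounds; nearly all actives have a fitted effect of over 50% in size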
# Summary of the method: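 Linked protease 5/30/60 nM final; cpds up to 1 mM final, ~15 min preinc. Substrate Ac-VKTGKR-AMC 30 microM final. RT, dark, 25 min; FI ex 355/em 460; normalized to no-enzyme/no-inhibitor ctrls.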
# [11] = tested on: Zika virus NS2B-NS3 protease (linked construct); test: 384 well plate NINDS Rhodamine confirmatory qHTS for Zika virus inhibitors (AID 1347164);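 also: fluorescence from protease cleavage of Ac-LKRR-rhodamine 110 substrate; potency is read from the fitted curve at half-maximal effect; nearly all actives have a fitted effect of over 65% in size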
# Summary of the method: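 Linked protease at a final 5 nM, 30 nM or 60 nM was preincubated ~15 min with compounds, then given 10 microM Ac-LKRR-Rhodamine 110. Fluorescence (ex 485/em 538 nm) after 25 min in the dark at room temperature.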
# [12] = Vero cells viability qHTS for Zika virus inhibitors (AID 1347167)
# Summary of the method: (§2)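 Counter-screen for cytotoxicity of hits from NS2B-NS3 protease qHTS. Overnight-attached cells (2.5 x 10^5 cells/mL, DMEM/4% FBS) were dosed in titration, incubated 24 to 48 hours, then assayed by CellTiter Glo.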
# [13] = HepG2 cells viability qHTS for Zika virus inhibitors (AID 1347168)
# Summary of the method: as §2
# [14] = Tertiary RLuc qRT-PCR qHTS assay for Zika virus inhibitors (AID 1347169); also: top concentration of the series differs between compounds; nearly all actives have a fitted effect of over 55% in size
# Summary of the method: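 Vero cells (1,000 per well) plated overnight at 37 degrees C, treated with compound in DMSO, then infected with recombinant ZIKV-RLuc (Cambodian) at MOI 1-2 for 48-72 hrs. Live-cell Renilla luciferase substrate added; luminescence read after 1-1.5 hrs.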
# Sequence of Glutathione peroxidase 1 (Homo sapiens) (P07203 whole entry, looked up): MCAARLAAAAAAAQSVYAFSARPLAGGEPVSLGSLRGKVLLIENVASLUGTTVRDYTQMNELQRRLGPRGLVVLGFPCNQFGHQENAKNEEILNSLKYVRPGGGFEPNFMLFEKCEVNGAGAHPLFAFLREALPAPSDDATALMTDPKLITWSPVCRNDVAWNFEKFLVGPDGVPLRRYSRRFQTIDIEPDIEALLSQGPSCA
compound,measurement,setting,value
C=C1CC[C@H](O)C/C1=C/C=C1\CCC[C@]2(C)C([C@H](C)CCCC(C)(C)O)CC[C@@H]12 (stereo partly drawn),Potency,[1],inactive
C[C@H](N)CCP(=O)(O)O,Potency,[1],inactive
CCCCCCCCCCCCCC(=O)N[C@@H](C)[C@H](O)c1ccccc1,"activity change, negative = inhibition",[1],10.8% [at 6.83 µM] (inactive)
NCCNC(=O)Cc1ccc(NC(=O)Cc2ccc(Nc3ncnc4c3ncn4[C@@H]3O[C@H](CO)[C@@H](O)[C@H]3O)cc2)cc1,Potency,[1],inactive
CN(C)CCC1(c2ccc(Cl)cc2)Cc2ccccc2C(=O)O1 (stereo not drawn),Potency,[1],inactive
COC(=O)[C@H](CCCN=C(N)N)NC(=O)CCCc1c(-c2ccccc2)[nH]c2c(F)cc(F)cc12,Potency,[1],inactive
CCCCCCCCCCCCCCC[C@@H](O)[C@H](CO)NC(=O)CCCCCCC,"activity change, negative = inhibition",[1],6.97% [at 6.83 µM] (inactive)
CO[C@H]1C[C@@H](O[C@@H]2/C(C)=C/C[C@@H]3C[C@@H](C[C@]4(CC[C@H](C)[C@@H](C5CCCCC5)O4)O3)OC(=O)[C@@H]3C=C(C)/C(=N/O)[C@H]4OC/C(=C\C=C\[C@@H]2C)[C@]43O)O[C@@H](C)[C@H]1O,Potency,[2],inactive
same,Potency,[3],22 µM (active)
same,Potency,[4],inactive
same,Potency,[5],inactive
Cc1ccc(CC2(O)CCN(CCOc3ccc(O)cc3)CC2)cc1,Potency,[1],inactive
C=C1CC2COC(=O)C2(Cc2ccc3ccccc3c2)C1 (stereo not drawn),Potency,[1],inactive
O=C(O)c1cc(NCc2cc(O)ccc2O)ccc1O,"parasite growth, % of DMSO control",[6],85.7%
same,"parasite growth remaining, % of DMSO control (lower = more inhibition)",[7],96.7%
same,"parasite growth, % of control (lower = inhibition)",[8],67.1%
same,"growth, % of control",[9],68.7%
same,Potency,[2],inactive
same,Potency,[3],12.4 µM (active)
same,Potency,[10],inactive
same,Potency,[11],22.4 µM (active)
same,Potency,[12],inactive
same,Potency,[13],inactive
same,Potency,[14],inactive
CCn1c(=O)n(C2=C(CO)CN(CC3CCCCCCC3)CC2)c2ccccc21,Potency,[1],inactive
CCCCCCCCCCCCCCCCOCC(CO)OC(C)=O (stereo not drawn),"activity change, negative = inhibition",[1],15.1% [at 6.83 µM] (inactive)
OCC(O)COc1cccc2ccccc12 (stereo not drawn),Potency,[1],inactive
Nc1ncnc2c1cnn2-c1ccccc1,Potency,[1],inactive
NC(=NCc1ccc(Cl)cc1Cl)NC(=O)c1nc(Cl)c(N)nc1N,Potency,[1],inactive
Nc1nc2c([nH]c(=O)n2[C@@H]2O[C@H](CO)[C@@H](O)[C@H]2O)c(=O)[nH]1,"activity change, negative = inhibition",[1],7.35% [at 6.83 µM] (inactive)
Cc1nn(C)c2nc(NNC(=O)Nc3cc(Cl)nc(Cl)c3)cc(C(C)C)c12,Potency,[1],inactive
O=C1NN(C(=O)Nc2ccc(Br)cc2)C(c2ccccc2)C1c1ccccc1 (stereo not drawn),Potency,[1],inactive
CC(CCCCC(=O)Nc1ccc(C(F)(F)F)cc1)NCCc1cnc[nH]1 (stereo not drawn),Potency,[1],inactive
CN(C)[C@@H]1C(=O)C(C(=O)NCN2CCCC2)=C(O)[C@@]2(O)C(=O)C3=C(O)c4c(O)cccc4[C@@](C)(O)[C@H]3C[C@@H]12,Potency,[2],9.61 µM (active)
same,Potency,[3],1.97 µM (active)
same,Potency,[12],inactive
same,Potency,[13],inactive
same,Potency,[4],inactive
